Inconclusive results are not listed. Activity calls are given as the source filed them. Rule for the calls: active = hit-call score of the fitted dose curve at least 0.9, where 1 is the maximum; inconclusive = response in the unintended direction; inactive = score below 0.9.
Legend:
[1] = target: Cellular tumor antigen p53 (Homo sapiens) (UniProt P04637); experiment: TOX21_p53_BLA_p2_ratio: Tox21 HCT-116 p53 Agonism Beta-lactamase Assay, Ratio, Phase 2 (AID 2283592)
In short: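 DMSO-normalized, positive-direction endpoint derived from the 460 nm/530 nm FRET ratio in HCT116 p53 beta-lactamase reporter cells exposed 16 h at 37C and loaded with CCF4-AM for 2 h.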

[2] = TOX21_p53_BLA_p4_viability: Viability Assessment in the Tox21 HCT-116 p53 Agonism Beta-lactamase Assay, Phase 4 (AID 2283597);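 note: hits lower the luminescence signal meaning cytotoxicity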
In short: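 In this multiplexed secondary endpoint, HCT116 cells (4000 per well, compound at 5 h, 16 h treatment) received CellTiter-Glo after the beta-lactamase read. Luminescence after 30 min RT reflects ATP, and falling signal marks cytotoxicity.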

[3] = target: Cellular tumor antigen p53 (Homo sapiens) (UniProt P04637); experiment: TOX21_p53_BLA_p5_ratio: Tox21 HCT-116 p53 Agonism Beta-lactamase Assay, Ratio, Phase 5 (AID 2283599)
In short: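 Beta-lactamase reporter ratio (blue 460 nm over green 530 nm, 405 nm excitation) after 2 h CCF4-AM loading, in HCT-116 cells exposed 16 h at 37 C to compounds pinned at 217-fold dilution. Increases relative to DMSO baseline scored.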

[4] = target: Cellular tumor antigen p53 (Homo sapiens) (UniProt P04637); experiment: TOX21_p53_BLA_p4_ratio: Tox21 HCT-116 p53 Agonism Beta-lactamase Assay, Ratio, Phase 4 (AID 2283601)
In short: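 Signal is the blue/green (460nm/530nm) ratio of cleaved versus uncleaved CCF4-AM substrate, read after 2 h substrate loading. Cells were HCT116 carrying the p53-responsive beta-lactamase reporter, dosed 16 h at 37C, 5% CO2; CellTiter-Glo measured in parallel.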

[5] = TOX21_p53_BLA_p5_viability: Viability Assessment in the Tox21 HCT-116 p53 Agonism Beta-lactamase Assay, Phase 5 (AID 2283600)
In short: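 Here cell health was gauged by ATP levels in wells holding 4000 cells, each treated 16 h with DMSO-delivered compounds at 217-fold dilution; reduced luminescence marked toxicity.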

Measured: outcome

Chain of Cellular tumor antigen p53 (Homo sapiens) (P04637 whole entry, looked up): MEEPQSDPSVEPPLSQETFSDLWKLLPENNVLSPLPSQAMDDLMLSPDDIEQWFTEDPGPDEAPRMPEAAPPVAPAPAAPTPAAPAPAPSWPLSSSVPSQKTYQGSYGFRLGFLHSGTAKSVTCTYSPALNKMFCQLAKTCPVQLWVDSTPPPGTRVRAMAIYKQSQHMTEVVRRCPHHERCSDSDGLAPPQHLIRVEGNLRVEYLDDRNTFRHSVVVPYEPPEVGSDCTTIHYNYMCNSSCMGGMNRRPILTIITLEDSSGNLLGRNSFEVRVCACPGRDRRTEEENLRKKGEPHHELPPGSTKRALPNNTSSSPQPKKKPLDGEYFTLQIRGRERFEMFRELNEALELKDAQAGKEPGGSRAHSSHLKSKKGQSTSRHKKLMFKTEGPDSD

COc1ccc(C(=O)NCc2ccc(OCCN(C)C)cc2)cc1OC
not listed: [5]
inactive: all other assays above

CC(=O)NC(=O)c1ccccc1O
inactive: all assays above

CC(C)CCC[C@@H](C)[C@H]1CC[C@H]2[C@@H]3CC[C@@H]4C[C@H](O)CC[C@]4(C)[C@H]3CC[C@]12C
inactive: all assays above

Brc1cc2ccccc2c2ccccc12
not listed: [5]
inactive: all other assays above

CCCn1cc[n+](C)c1C
inactive: [1] | [2] | [3]

COc1ccc(C=NNC(=O)c2ccncc2)c(C(=O)O)c1OC
inactive: all assays above

Source: PubChem BioAssay (EPA / NIEHS)
